Measurements as given in PubChem BioAssay AID1159580 (chemical genetic matrix, 2015).
The whole screen tested about 5,500 compounds, of which about 2,000 (36%) were called active. Another 18% or so got no clear call; they are omitted. Rule as the data show it: active = normalized growth mostly below about 0.91 (no sharp cut-off); inconclusive = no clear call, values can overlap the other calls; inactive = mostly above about 0.92. The list shows a part of the results.

Test: chemical genetic growth profiling, strain panel (AID 1159580);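 also: tested at 20 µM; growth read once vehicle control cultures reached saturation at 30 °C; 1 = growth at the plate median or of vehicle wells; lower values mean less growth of the strain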
Settings: growth OD

Measured: normalized growth

OCC(O)CN1CCN(c2ccccc2)CC1 (configuration not stated)
inactive: S. cerevisiae deletion strains, locus YJR075W, strain HOC1, active compounds read low 0.987 | S. cerevisiae deletion strains, locus YKL009W, strain mrt4, active compounds read low 1.01 | S. cerevisiae deletion strains, locus YKL068W, active compounds read low 0.994 | S. cerevisiae deletion strains, locus YKL085W, strain MDH1 (second series), active compounds read low 0.99 | S. cerevisiae deletion strains, locus YKL085W, strain MDH1, active compounds read low 0.99 | S. cerevisiae deletion strains, locus YKL160W, strain elf1, active compounds read low 0.958 | S. cerevisiae deletion strains, locus YKL190W, strain CNB1, active compounds read low 1.01 | S. cerevisiae deletion strains, locus YKR001C, strain vps1, active compounds read low 1 | S. cerevisiae deletion strains, locus YKR026C, strain gcn3, active compounds read low 0.977 | S. cerevisiae deletion strains, locus YKR091W, strain srl3, active compounds read low 0.982 | S. cerevisiae deletion strains, locus YLL001W, strain dnm1, active compounds read low 0.988 | S. cerevisiae deletion strains, locus YLL026W, active compounds read low 0.988 | S. cerevisiae deletion strains, locus YLL041C, strain sdh2, active compounds read low 0.975 | S. cerevisiae deletion strains, locus YLR027C, strain aat2, active compounds read low 0.992 | S. cerevisiae deletion strains, locus YLR039C, strain RIC1, active compounds read low 1.04 | S. cerevisiae deletion strains, locus YLR058C, strain SHM2, active compounds read low 0.994 | S. cerevisiae deletion strains, locus YLR102C, strain apc9, active compounds read low 1 | S. cerevisiae deletion strains, locus YLR113W, strain HOG1, active compounds read low 0.999 | S. cerevisiae deletion strains, locus YLR221C, strain rsa3, active compounds read low 0.973 | S. cerevisiae deletion strains, locus YLR258W, strain gsy2, active compounds read low 0.992 | S. cerevisiae deletion strains, locus YLR262C, strain YPT6 (second series), active compounds read low 0.959 | S. cerevisiae deletion strains, locus YLR262C, strain YPT6, active compounds read low 1.05 | S. cerevisiae deletion strains, locus YLR268W, strain sec22, active compounds read low 0.953 | S. cerevisiae deletion strains, locus YLR320W, strain mms22, active compounds read low 1 | S. cerevisiae deletion strains, locus YLR330W, strain CHS5, active compounds read low 1.02 | S. cerevisiae deletion strains, locus YLR342W, strain FKS1 (second series), active compounds read low 1.02 | S. cerevisiae deletion strains, locus YLR342W, strain FKS1, active compounds read low 0.993 | S. cerevisiae deletion strains, locus YLR357W, strain rsc2, active compounds read low 0.987 | S. cerevisiae deletion strains, locus YLR370C, strain arc18, active compounds read low 0.978 | S. cerevisiae deletion strains, locus YLR371W, strain rom2, active compounds read low 1 | S. cerevisiae deletion strains, locus YLR384C, strain iki3, active compounds read low 0.987 | S. cerevisiae deletion strains, locus YLR418C, strain cdc73, active compounds read low 0.971 | S. cerevisiae deletion strains, locus YML016C, strain PPZ1, active compounds read low 0.992 | S. cerevisiae deletion strains, locus YML032C, strain rad52, active compounds read low 0.988 | S. cerevisiae deletion strains, locus YML120C, strain ndi1, active compounds read low 0.982 | S. cerevisiae deletion strains, locus YML124C, strain tub3, active compounds read low 0.989 | S. cerevisiae deletion strains, locus YMR058W, strain fet3, active compounds read low 0.969 | S. cerevisiae deletion strains, locus YMR078C, strain ctf18, active compounds read low 0.978 | S. cerevisiae deletion strains, locus YMR125W, strain sto1, active compounds read low 0.995 | S. cerevisiae deletion strains, locus YMR129W, active compounds read low 0.981 | S. cerevisiae deletion strains, locus YMR205C, strain PFK2, active compounds read low 1.01 | S. cerevisiae deletion strains, locus YMR223W, strain ubp8, active compounds read low 1.01 | S. cerevisiae deletion strains, locus YMR231W, strain pep5, active compounds read low 0.989 | S. cerevisiae deletion strains, locus YMR263W, strain SAP30, active compounds read low 0.989 | S. cerevisiae deletion strains, locus YMR307W, strain GAS1, active compounds read low 1.03 | S. cerevisiae deletion strains, locus YNL067W, strain RPL9B, active compounds read low 0.988 | S. cerevisiae deletion strains, locus YNL071W, strain lat1, active compounds read low 0.985 | S. cerevisiae deletion strains, locus YNL128W, strain TEP1, active compounds read low 1 | S. cerevisiae deletion strains, locus YNL153C, strain GIM3, active compounds read low 0.988 | S. cerevisiae deletion strains, locus YNL183C, strain NPR1, active compounds read low 0.908 | S. cerevisiae deletion strains, locus YNL209W, strain ssb2, active compounds read low 0.983 | S. cerevisiae deletion strains, locus YNL233W, strain BNI4, active compounds read low 1.01 | S. cerevisiae deletion strains, locus YNL248C, strain rpa49, active compounds read low 0.925 | S. cerevisiae deletion strains, locus YNL250W, strain rad50, active compounds read low 0.988 | S. cerevisiae deletion strains, locus YNL271C, strain bni1, active compounds read low 0.985 | S. cerevisiae deletion strains, locus YNL298W, strain CLA4, active compounds read low 0.985 | S. cerevisiae deletion strains, locus YNL307C, strain MCK1, active compounds read low 0.997 | S. cerevisiae deletion strains, locus YNL322C, strain KRE1 (second series), active compounds read low 0.97 | S. cerevisiae deletion strains, locus YNL322C, strain KRE1, active compounds read low 1 | S. cerevisiae deletion strains, locus YNR049C, strain mso1, active compounds read low 0.974 | S. cerevisiae deletion strains, locus YNR052C, strain pop2, active compounds read low 1 | S. cerevisiae deletion strains, locus YOL006C, strain TOP1, active compounds read low 0.981 | S. cerevisiae deletion strains, locus YOL012C, strain htz1 0.702 | S. cerevisiae deletion strains, locus YOL147C, strain pex11, active compounds read low 0.991 | S. cerevisiae deletion strains, locus YOR001W, strain rrp6, active compounds read low 0.943 | S. cerevisiae deletion strains, locus YOR061W, strain CKA2, active compounds read low 0.999 | S. cerevisiae deletion strains, locus YOR069W, strain VPS5, active compounds read low 0.986 | S. cerevisiae deletion strains, locus YOR070C, strain gyp1, active compounds read low 0.992 | S. cerevisiae deletion strains, locus YOR080W, strain dia2, active compounds read low 0.988 | S. cerevisiae deletion strains, locus YOR083W, strain WHI5, active compounds read low 0.934 | S. cerevisiae deletion strains, locus YOR106W, strain vam3, active compounds read low 0.943 | S. cerevisiae deletion strains, locus YOR136W, strain idh2, active compounds read low 0.994 | S. cerevisiae deletion strains, locus YOR144C, strain elg1, active compounds read low 0.993 | S. cerevisiae deletion strains, locus YOR184W, strain ser1, active compounds read low 1 | S. cerevisiae deletion strains, locus YOR231W, strain MKK1, active compounds read low 0.979 | S. cerevisiae deletion strains, locus YOR265W, strain rbl2, active compounds read low 0.985 | S. cerevisiae deletion strains, locus YOR270C, strain vph1, active compounds read low 0.981 | S. cerevisiae deletion strains, locus YOR290C, strain snf2, active compounds read low 0.962 | S. cerevisiae deletion strains, locus YOR316C, strain cot1, active compounds read low 0.985 | S. cerevisiae deletion strains, locus YPL051W, strain arl3, active compounds read low 0.974 | S. cerevisiae deletion strains, locus YPL055C, strain LGE1, active compounds read low 1 | S. cerevisiae deletion strains, locus YPL078C, strain atp4, active compounds read low 0.932 | S. cerevisiae deletion strains, locus YPL106C, strain sse1, active compounds read low 0.961 | S. cerevisiae deletion strains, locus YPL240C, strain hsp82, active compounds read low 0.972 | S. cerevisiae deletion strains, locus YPL241C, strain CIN2, active compounds read low 0.997 | S. cerevisiae deletion strains, locus YPL256C, strain CLN2, active compounds read low 0.964 | S. cerevisiae deletion strains, locus YPR119W, strain clb2, active compounds read low 0.992 | S. cerevisiae deletion strains, locus YPR141C, strain kar3, active compounds read low 0.987 | S. cerevisiae deletion strains, locus YPR163C, strain tif3, active compounds read low 0.988 | S. cerevisiae deletion strains, locus YPR167C, strain met16, active compounds read low 0.989 | S. cerevisiae deletion strains, strain wtn01, active compounds read low 0.95 | S. cerevisiae strains, strain wild type, active compounds read low 1
